# Sfp inh: blocks B. subtilis Sfp PPTase activity. Q9F4F7. Biochemical Sfp PPTase activity, qHTS. Potency, µM, most hits filed as inhibitors. hit rate 3.5% among 310,000. AID 1490;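 also: the enzyme is Sfp with the accession as filed and its product quenches rhodamine fluorescence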
#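 With Hepes-Na pH 7.6 buffer containing 10 mM MgCl2, Sfp (15 nM) modified BHQ-2-YbbR (12.5 uM) using rhodamine-CoA (5 uM). Two reads 30 minutes apart at 525/598 nm yielded each well's rate.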
# JMJD2A Tudor: inhibitors of human JMJD2A Tudor domain; O75164; AlphaScreen JMJD2A-Tudor / H3K4me3 peptide binding; Potency, µM (series often up to 114 µM), usual class: inhibitors; hit rate 4.4% among 390,000; AID 504339; also: nearly all actives have a fitted effect of over 50% in size
# Target sequence (O75164 whole entry, looked up, the tested form may be a part): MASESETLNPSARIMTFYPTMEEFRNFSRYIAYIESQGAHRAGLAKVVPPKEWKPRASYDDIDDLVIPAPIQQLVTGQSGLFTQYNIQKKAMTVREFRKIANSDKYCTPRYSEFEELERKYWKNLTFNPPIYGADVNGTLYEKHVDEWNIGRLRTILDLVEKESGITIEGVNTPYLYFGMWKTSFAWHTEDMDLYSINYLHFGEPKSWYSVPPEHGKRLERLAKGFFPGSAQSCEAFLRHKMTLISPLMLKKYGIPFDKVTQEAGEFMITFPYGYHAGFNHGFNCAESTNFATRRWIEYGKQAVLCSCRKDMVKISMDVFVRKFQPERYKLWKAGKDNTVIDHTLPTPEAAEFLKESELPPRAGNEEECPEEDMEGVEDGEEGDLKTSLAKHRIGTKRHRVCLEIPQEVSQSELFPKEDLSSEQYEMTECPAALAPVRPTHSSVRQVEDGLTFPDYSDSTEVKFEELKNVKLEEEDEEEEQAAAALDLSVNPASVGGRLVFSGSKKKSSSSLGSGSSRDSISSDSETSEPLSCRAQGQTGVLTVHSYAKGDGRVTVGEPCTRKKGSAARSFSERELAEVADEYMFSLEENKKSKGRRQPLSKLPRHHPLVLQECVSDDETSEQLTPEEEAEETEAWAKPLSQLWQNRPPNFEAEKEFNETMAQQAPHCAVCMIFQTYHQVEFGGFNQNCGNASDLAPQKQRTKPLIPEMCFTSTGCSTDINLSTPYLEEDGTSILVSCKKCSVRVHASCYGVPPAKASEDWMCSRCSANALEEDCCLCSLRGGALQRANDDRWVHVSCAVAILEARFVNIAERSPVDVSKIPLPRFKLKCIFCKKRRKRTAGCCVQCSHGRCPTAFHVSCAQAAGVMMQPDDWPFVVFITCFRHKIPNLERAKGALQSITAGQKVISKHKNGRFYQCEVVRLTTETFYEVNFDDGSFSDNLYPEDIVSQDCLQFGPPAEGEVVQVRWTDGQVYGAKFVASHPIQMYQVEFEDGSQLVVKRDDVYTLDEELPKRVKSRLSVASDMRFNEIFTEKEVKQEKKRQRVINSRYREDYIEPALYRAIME
# BAZ2B block: BAZ2B (human) inhibition; hit rate 4.4% among 360,000; Potency, µM (series often up to 114 µM), usual class: inhibitors; Q9UIF8; AlphaScreen BAZ2B-H3K14Ac peptide displacement; AID 504333; also: nearly all actives have a fitted effect of over 60% in size
#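 BAZ2B (50 nM) with biotin-H3(5-23)K14Ac peptide (50 nM) in PBS pH 7.4, 0.01% Tween-20, preformed 30 min, then compound 30 min at room temperature; top concentration 110uM. AlphaScreen streptavidin donor/nickel chelate acceptor beads (10 ug/mL final), 20 min dark, signal read.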
# HP1b binding inh: HP1-beta chromodomain-methylated histone interaction inhibition. Potency, µM (top dose mostly 114 µM), usual class: inhibitors. hit rate 0.56% among 390,000. AlphaScreen HP1-beta / biotin-H3K9me3 peptide binding. AID 540317; also: nearly all actives have a fitted effect of over 70% in size
#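 HP1-beta protein (50 nM final) preincubated 30 min at room temperature with biotinylated H3(1-18)K9me3 peptide (50 nM) in PBS pH 7.4, 0.01% Tween-20, then compound added for 30 min. AlphaScreen streptavidin donor/nickel chelate acceptor beads (10 ug/mL final), 30 min dark, luminescence read.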
# L3MBTL1 block: L3MBTL1 (human) inhibition. AlphaScreen L3MBTL1–H3K9me1 peptide binding. AID 485360. hit rate 0.66% among 230,000. Q9Y468. Potency, µM (titrated, usually from 57.1 µM), usual class: inhibitors; also: nearly all actives have a fitted effect of over 60% in size
#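 L3MBTL1 50 nM + b-AHA-H3(1-15)K9me1 75 nM, 30 min RT; compound added, 30 min RT; streptavidin donor/Ni-chelate acceptor beads 10 ug/mL each final, 30 min RT dark; AlphaScreen read.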
# G9a inh: inhibitors of human histone lysine methyltransferase G9a. Q96KQ7. G9a H3K9 monomethylation, AlphaScreen, 2 h. Potency, µM (highest dose often 102 µM), most hits filed as inhibitors. hit rate 8.8% among 350,000. AID 504332; also: nearly all actives have a fitted effect of over 75% in size
#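 Quantitative HTS format: methyltransferase activity on a biotin-tagged H3K9 peptide is measured by AlphaScreen, using a rabbit anti-monomethyl-H3K9 antibody with streptavidin donor and anti-IgG acceptor beads. Final levels are 20 nM enzyme, 500 nM peptide, 20 uM SAM; 2 h RT.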
# A number is an active result; 0 = inactive; ? = inconclusive; - = not tested or not shown; [ ] = dose if it differs, or a comment. Sampled rows, rich in hits. Any-hit rate of the full collection: about 12%. Calls follow the shape of the dose curve; as a rule, active = well fitted curve in the direction sought with a large enough effect; inconclusive = small, poorly fitted or top-dose-only effect, or another doubt; inactive = no such curve, though single readings can be large; an effect the other way counts as inactive or inconclusive.
SMILES,Sfp inh,JMJD2A Tudor,BAZ2B block,HP1b binding inh,L3MBTL1 block,G9a inh
O=Cc1ccc(-c2ccc([N+](=O)[O-])cc2Cl)o1,0,?,?,0,0,35µM
COc1ccc(C(=S)Nc2ccc(C)cc2)cc1,32µM,0,0,?,0,10µM
O=C(CSc1nnc(-c2ccc3c(c2)OCO3)o1)Oc1ccccc1,-,0,0,0,-,?
Cc1cc(C)c(NC(=O)c2c[nH]c(=S)n2-c2ccc(F)cc2)c(C)c1,0,?,0,0,0,2.82µM
CCOCCCn1c(=S)[nH]c2cc(C(=O)NCCc3ccc(OC)c(OC)c3)ccc2c1=O,0,0,0,0,-,-
CCc1ccc2nc(NC(=O)C3CSC4(C)CCC(=O)N34)sc2c1 (centres undefined),-,0,0,0,0,28µM
COc1cccc(NC(=O)CSc2nc3ccc(NC(=O)c4ccco4)cc3s2)c1,-,0,0,0,-,0
COc1ccc(Cl)cc1C(=O)Nc1ccncc1,0,0,0,0,0,?
COc1ccccc1N1CCN(C(=O)c2noc(C)c2[N+](=O)[O-])CC1,0,0,0,0,-,56µM
CCOC(=O)c1ccc(N2C(=O)CC(NC3CCN(C(=O)c4cccc(Cl)c4)CC3)C2=O)cc1 (centres undefined),0,0,0,0,0,15.8µM
COc1ccccc1N1CCN(C(=O)c2ccc(CN3CCc4ccccc4C3)cc2)CC1,0,?,0,0,-,0
COc1cc2c(cc1OC)CN(C(=O)c1ccc3[nH]c(C)c(C)c3c1)CC2,0,?,50µM,0,0,-
Cc1ccc2oc3c(c(=O)c2c1)C(c1ccc(F)cc1)N(CCCN1CCOCC1)C3=O (centres undefined),?,-,0,-,-,44.7µM
N#Cc1cccc(NC(=O)N2CCC3(CC2)CCN(C(=O)c2ccco2)CC3)c1,0,-,-,-,-,0[12.7 µM]
C=CCn1c(O)c(N=NC(=S)Nc2ccccc2F)c2cc(S(=O)(=O)N3CCOCC3)ccc21,0,0,0,0,-,?
Cc1onc(-c2c(F)cccc2Cl)c1C(=O)N[C@H]1C(=O)N2[C@H]1SC(C)(C)[C@H]2C(=O)O,0,-,-,-,-,0[21.5 µM]
Cc1ccc(S(=O)(=O)/N=C2/C=C(C3C(=O)CC(C)(C)CC3=O)C(=O)c3ccccc32)cc1,?,?,?,0,-,8.91µM
O=C(NC(=S)Nc1ccc(S(=O)(=O)Nc2nccs2)cc1)c1ccc(F)cc1,0,0,?,0,0,10µM
COc1ccc(/C=N/N2CCN(C3c4ccccc4-c4ccccc43)CC2)cc1O,0,?,35µM,?,?,?
COc1ccc(NC(=O)c2cc(-c3ccco3)on2)cc1OC,0,0,0,0,-,50µM
COc1ccc(/C=C/C(=O)Nc2ccc(Cl)c(Cl)c2)cc1OC,-,0,0,0,-,0
CCOc1ccccc1NC(=O)CCNS(=O)(=O)c1ccc(NC(C)=O)cc1,0,0,0,0,-,0
Nc1ncc(Br)cc1Br,0,0,0,0,0,0
CN(Cc1ccccc1)C(=O)c1cccc(N2C(=O)C3CC=CCC3C2=O)c1 (centres undefined),0,0,0,0,-,0[2.33 µM]
O=C(NC(=S)Nc1ccc2c(c1)OCCO2)c1ccco1,0,?,?,0,-,71µM
SMILES,Sfp inh,JMJD2A Tudor,BAZ2B block,HP1b binding inh,L3MBTL1 block,G9a inh
CC1CCc2[nH]c3ccc(C(=O)Nc4ccc(C(=O)N(C)C)cc4)cc3c2C1 (centres undefined),0,0,0,0,-,-
CC(/C=C1\SC(=Nc2cccnc2)NC1=O)=C\c1ccccc1,0,79µM,0,0,0,-
C/C(=N/NC(=O)c1ccc(Cl)s1)c1cccnc1,0,0,0,0,-,0
CCOc1ccc(NC2=C(OC)C(=O)c3ccccc3C2=O)cc1,0,8.9µM,10µM,25µM,25µM,8.9µM
O=C(O)[C@H]1[C@H]2C[C@H]3c4[nH]c5ccccc5c4CCN3C[C@@H]2CC[C@@H]1O,0,-,-,-,-,-
CCn1cnc2c1c(=O)n(CC(=O)NCc1ccccc1)c(=O)n2Cc1ccccc1,0,0,0,0,0,0
CC1CCN(CC2CCN(C(=O)Nc3ccc(Br)cc3F)CC2)CC1,-,0,0,0,-,0
Cc1cccc(N=C2CSC(=O)N2)c1,0,0,0,0,0,0
Nc1nonc1C(=O)N/N=C/c1cc(Br)ccc1O,0,17.8µM,7.94µM,0,1.41µM,?
CCC(=O)N1CCc2cc(Br)cc(S(=O)(=O)CCC(=O)N3CCN(c4cc(C)ccc4C)CC3)c21,-,0,?,0,-,?
CCCN1CCN(C(=O)Cn2c(-c3cccs3)cc3ccccc32)CC1,-,0,0,0,-,0
O=C(c1ccc2c3c(cccc13)CC2)C1CCCN(Cc2ccc(OCCO)cc2)C1 (centres undefined),0,0,?,0,0,-
OC(COC(c1ccccc1)c1ccccc1)CN1CCN(c2cccc(Cl)c2)CC1 (centres undefined),0,0,0,0,-,0
CCCS(=O)(=O)NCCc1sc2nc(-c3ccc(Cl)cc3)nn2c1C,-,0,0,0,-,0
c1ccc(C2Nc3cccc4cccc(c34)N2)cc1,28µM,?,?,?,0,13µM
CCOC(=O)c1ccc(NC(=O)c2cccc3c2C(=O)N(CC2CCCO2)C3)cc1 (centres undefined),0,?,0,0,0,0
O=[N+]([O-])c1cc(C(F)(F)F)cc([N+](=O)[O-])c1NCc1cccnc1,0,0,0,0,0,50µM
CC1CCN(S(=O)(=O)c2ccc(NC(=O)C3CSC4(C)CCC(=O)N34)cc2)CC1 (centres undefined),-,79µM,?,0,?,?
Cc1nc(-c2cccnc2)sc1CCNS(=O)(=O)c1ccc(F)cc1,-,0,0,0,-,0
COc1cc(OC)cc(C(=O)NC(=S)Nc2ccc(N3CCCC3)cc2)c1,?,?,?,?,0,10µM
COc1cc(C(=O)OCC(=O)Nc2c(F)cccc2F)cc(OC)c1C,0,0[11.4 µM],?,0,?,45µM
C=CCn1c(COc2cccc(C)c2C)nnc1SCC(=O)N1CCN(c2ccccc2)CC1,0,?,?,0,0,3.98µM
CCc1cc(=O)[nH]c(-n2[nH]c(-c3ccccc3)cc2=O)n1,0,0,0,0,0,0
C/C(=N\Nc1nc2c(s1)CCCC2)c1ccc(Cl)cc1,50.1µM,?,44.7µM,0,0,?
O=C(CSc1ncn[nH]1)c1ccc2c(c1)OCO2,0,32µM,0,0,0[11.4 µM],0[12.7 µM]
SMILES,Sfp inh,JMJD2A Tudor,BAZ2B block,HP1b binding inh,L3MBTL1 block,G9a inh
O=C(CSc1ccccc1C(=O)O)c1ccc([N+](=O)[O-])cc1,0,20µM,?,?,-,20µM
O=C(CCC1N=C2c3ccccc3N=C(SCC(=O)Nc3cccc(Cl)c3)N2C1=O)NCc1ccco1 (centres undefined),-,0,0,0,-,0
CN(C)c1ccc(NC(=O)CN2CCC(NC(=O)C3CCCCC3)CC2)cc1,0,?,0,0,-,?
NC(=O)Cc1nc2scc(-c3ccccc3)c2c(=O)[nH]1,79µM,0,0,0,0,14µM
c1ccc(COC[C@@H]2CO2)cc1,0,-,-,-,-,-
NC(=O)C1CCN(C2=C(NS(=O)(=O)c3ccc(Cl)cc3)C(=O)c3ccccc3C2=O)CC1,0,?,35µM,0,?,25µM
CN1C(=O)CC(C(=O)Nc2ccc(C(=O)O)cc2)SC1=Nc1ccc(Cl)cc1 (centres undefined),-,0,0,0,-,0
CCOC(=O)CS(=O)(=O)c1nc(-c2ccc(F)cc2)cc(C(F)(F)F)n1,0,0,0,0,0,?

# Bioassay records as filed in PubChem BioAssay.
